Among the test systems are SR leukemia; RPMI-8226 leukemia; OVCAR-8 ovarian; OVCAR-5 ovarian; OVCAR-4 ovarian; SK-OV-3 ovarian; IGROV1 ovarian; OVCAR-3 ovarian; HS 578T breast; NCI/ADR-RES ovarian; T-47D breast; BT-549 breast; MDA-MB-435 melanoma; SW-620 colon; MCF7 breast; HCT-116 colon; HCC-2998 colon; KM12 colon.
Test in all cases: NCI-60 one-dose screen, 48 h (100 = growth as untreated, 0 = no growth, -100 = all killed)
Conditions in all cases: 10 µM unless noted

This is part of a sample that, as a whole, favours compounds with a hit. Of some 83,000 tested, about 20% had one in any assay.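 Plates (96-well) were seeded with cells, treated with compound at one concentration, and incubated for 48 hours before percent growth was determined.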 Values without a mark were called inactive. The source made the active and inactive calls. The calls were made as follows: active = growth percent below 10; inactive = the rest.

Take `CCOP(=O)(OCC)OC[C@]12CC[C@@H](C)[C@H](C)C1C1=CC[C@@H]3[C@@]4(C)CCCNC(C)(C)[C@@H]4CC[C@@]3(C)[C@]1(C)CC2` (stereo partly specified): the growth was -57.7% (active) in the test with SR leukemia; -48.9% (active) in the test with RPMI-8226 leukemia; 61.2% in the test with OVCAR-8 ovarian; 70% in the test on OVCAR-5 ovarian; 34.4% in the test with OVCAR-4 ovarian; 72.7% in the test on SK-OV-3 ovarian. The growth in the test on IGROV1 ovarian was 0.926% (active); with OVCAR-3 ovarian, 38.4%; in the test with HS 578T breast it was 47.8%; in the test with NCI/ADR-RES ovarian, 20.6%; in the test on T-47D breast, 38.2%; with BT-549 breast it was 71.7%. Moreover, the growth in the test with MDA-MB-435 melanoma is 28.4%; in the test on SW-620 colon, -54.7% (active); with MCF7 breast, -59.8% (active); in the test with HCT-116 colon, -84.5% (active); in the test with HCC-2998 colon, -55.1% (active); in the test on KM12 colon, 18.2%.

In the case of `CSc1ccc(/C(=N/N=C(N)N)c2ccc(F)cc2)cc1`, the growth was -13.8% (active) in the test with SR leukemia; 5.69% (active) in the test with RPMI-8226 leukemia; 11.9% in the test on OVCAR-8 ovarian; 43.9% in the test with OVCAR-5 ovarian; 57% with OVCAR-4 ovarian; 45.3% in the test with SK-OV-3 ovarian. Further, the growth was 39.9% in the test with IGROV1 ovarian; 27.5% in the test on OVCAR-3 ovarian; -1.22% (active) in the test on HS 578T breast; 4.1% (active) in the test with NCI/ADR-RES ovarian; 58.1% in the test with T-47D breast; 16.2% in the test with BT-549 breast. Besides, the growth in the test on MDA-MB-435 melanoma was 10.6%; in the test on SW-620 colon it was 22.2%; in the test with MCF7 breast it was 5.11% (active); with HCT-116 colon, 6.25% (active); in the test on HCC-2998 colon it was -14.1% (active); with KM12 colon, 9.6% (active).

For the molecule `CC1=C(C)C(=O)C(Nc2cccc(C(=O)OC(C)(C)C)c2)=C(Cl)C1=O`, the growth in the test on SR leukemia was 16.3%; in the test with RPMI-8226 leukemia, 10.3%; in the test on OVCAR-8 ovarian it was 92.9%; in the test with OVCAR-5 ovarian it was 106%; in the test on OVCAR-4 ovarian, 80.2%; with SK-OV-3 ovarian it was 103%. Also, the growth in the test on IGROV1 ovarian was 12.4%; in the test with OVCAR-3 ovarian, 101%; in the test with HS 578T breast, 97.2%; in the test on NCI/ADR-RES ovarian, 97.6%; with T-47D breast it was 4.99% (active); in the test on BT-549 breast it was 106%. Further, the growth was 103% in the test on MDA-MB-435 melanoma; 88.7% in the test with SW-620 colon; 46.3% with MCF7 breast; 72.6% with HCT-116 colon; 99% in the test with HCC-2998 colon; 99.2% in the test on KM12 colon.

On to `Cc1[nH]c(C(=O)Nc2ccc(C(=O)NCC3CCNCC3)cc2OC(C)C)c(Cl)c1Cl`, for which the growth with SR leukemia is -0.735% (active); with RPMI-8226 leukemia, 42.3%; with OVCAR-8 ovarian it was 86.6%; in the test on OVCAR-5 ovarian it was 84.9%; in the test with OVCAR-4 ovarian it was 89.5%; with SK-OV-3 ovarian, 97.3%. Further, the growth is 54.4% in the test on IGROV1 ovarian; 85.6% in the test with OVCAR-3 ovarian; 69.1% in the test on HS 578T breast; 100% in the test with NCI/ADR-RES ovarian; 77.6% with T-47D breast; 92.6% in the test with BT-549 breast. The growth with MDA-MB-435 melanoma is 72.2%; with SW-620 colon, 33.6%; in the test on MCF7 breast, -76.3% (active); with HCT-116 colon, 33.2%; in the test with HCC-2998 colon, 55.3%; in the test on KM12 colon, 56%.

For `O=C(/C=C/c1ccccc1)c1cccc(O)c1`, the growth in the test on SR leukemia is 67.5%; in the test on RPMI-8226 leukemia, -17.9% (active); with OVCAR-8 ovarian, 92.3%; with OVCAR-5 ovarian, 101%; with OVCAR-4 ovarian, 105%; in the test with SK-OV-3 ovarian, 107%. The growth in the test on IGROV1 ovarian was 97.8%; in the test with OVCAR-3 ovarian it was 106%; in the test on HS 578T breast it was 114%; in the test on NCI/ADR-RES ovarian it was 107%; in the test with T-47D breast it was 97.8%; with BT-549 breast, 95.4%. The growth with MDA-MB-435 melanoma was 95.9%; in the test with SW-620 colon, 104%; in the test on MCF7 breast, 14%; with HCT-116 colon, 80%; in the test on HCC-2998 colon it was 111%; in the test with KM12 colon it was 88.8%.

Turning to `CC(=O)C1=C(C)NC(NNc2ccccc2)=NC1c1ccc([N+](=O)[O-])cc1` (stereo unspecified), the growth in the test with SR leukemia was 62.4%; with RPMI-8226 leukemia, 92.4%; in the test on OVCAR-8 ovarian, 91.1%; in the test on OVCAR-5 ovarian, 95.9%; with OVCAR-4 ovarian, 84.3%; in the test on SK-OV-3 ovarian, 106%. The growth in the test with IGROV1 ovarian was 82.6%; with OVCAR-3 ovarian it was 99.7%; with HS 578T breast it was 99.6%; with NCI/ADR-RES ovarian it was 91.4%; with T-47D breast, 83.3%; with BT-549 breast it was 103%. Moreover, the growth was 77% with MDA-MB-435 melanoma; 73.6% in the test with SW-620 colon; 75% in the test with MCF7 breast; 85.7% with HCT-116 colon; 97% in the test on HCC-2998 colon; 67.3% with KM12 colon.

As to `CCCC/C(=C\c1ccc(O)c(O)c1)C(=O)NC(Cc1ccccc1)C(=O)C(=O)NCCc1ccc(OC)cc1` (stereo unspecified), the growth was 105% in the test with SR leukemia; 89.7% in the test on RPMI-8226 leukemia; 97.2% in the test on OVCAR-8 ovarian; 99.3% in the test on OVCAR-5 ovarian; 92.7% in the test on OVCAR-4 ovarian; 105% in the test with SK-OV-3 ovarian. Besides, the growth in the test on IGROV1 ovarian was 96.8%; in the test on OVCAR-3 ovarian, 93.7%; in the test on HS 578T breast, 91.8%; with NCI/ADR-RES ovarian it was 101%; in the test with T-47D breast, 94.9%; in the test with BT-549 breast it was 84.1%. Besides, the growth with MDA-MB-435 melanoma is 94.3%; in the test with SW-620 colon, 101%; with MCF7 breast, 95%; with HCT-116 colon, 92.4%; in the test on HCC-2998 colon it was 102%; in the test on KM12 colon, 97.9%.

These data come from PubChem BioAssay (NCI).
